A number with no mark means an inactive call. Records with an inconclusive call do not appear. Calls of active or inactive are those of the source. Unless noted, calls come from the whole dose curve; as a rule, active = well fitted curve in either direction with a large enough effect (not every such curve was filed as active); inconclusive = small, poorly fitted or top-dose-only effect, or another doubt; inactive = flat fitted curve, though single readings scatter. Where only a bound is given, the exact number is not on record here.

Assay [1] concerns the target Lysosomal acid glucosylceramidase (Homo sapiens) (UniProt P04062). The assay can be described thus: Glucocerebrosidase-p2 (AID 348; in the data active = potency below about 10 µM; note: potency is the fitted concentration of half-maximal effect). As to conditions: purified GBA, blue fluorogenic substrate, 40 min. The method, boiled down: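 Compounds titrated from 0.6 nM upwards against 0.2 nM enzyme in pH 5.9 citric acid/KH2PO4, taurocholate, tween-20; blue fluorogenic substrate 80 uM, 40 min room temperature, stopped and read Ex 365/Em 440 for AC50.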

The nature of assay [2]: AP1 Signaling Pathway (AID 357). Note: % is set by controls: 0 for no effect and ±100 for the full control effect. As to conditions: ME-180 AP-1-bla reporter, EGF-induced, beta-lactamase ratio, 5 h; at 7.69 µM (top of the series) unless noted. The method, boiled down: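 ME-180 cells with beta-lactamase reporter under AP-1 response element, stimulated with EC50 EGF; compounds tested in titration series, 5 h at 37 °C. CCF4 substrate added 2.5 h at room temperature; 460/530 nm emission ratio gave %activity and AC50.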

Assay [3] in a line: NFAT Signaling Pathway (AID 444).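 Note: carbachol stimulus at about its EC50 of 1 µM final; % is set by controls: 0 for no effect and ±100 for the full control effect.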 As to conditions: Jurkat NFAT-bla M1, carbachol, beta-lactamase ratio, 5 h; at 7.69 µM (top of the series) unless noted. The method, boiled down: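 Jurkat cells carrying an NFAT-driven β-lactamase reporter and co-transfected muscarinic M1 receptor were treated with compound plus carbachol (1 uM final, an EC50 level) for 5 h at 37 °C. CCF4 loading followed for 1 h at RT; 460/530 nm ratio gave %activity.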

A short description of assay [4]: Stat Signaling Pathway (AID 446).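 Note: ME-180 cervical cancer cells given 40 pM IL-6 alongside compound; SIE-controlled beta-lactamase reporter measured as 460/530 nm FRET emission ratio; % is set by controls: 0 for no effect and ±100 for the full control effect.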 As to conditions: ME-180 SIE beta-lactamase reporter, IL-6 stimulated, 5 h; at 7.69 µM (top of the series) unless noted. The method, boiled down: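 IL-6/STAT signaling read in ME-180 cells via an SIE beta-lactamase reporter. Stimulus was 40 pM IL-6 (its AC50) for 5 hrs, so both activation and inhibition register.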
For assay [5], the target named is Glucocorticoid receptor (Homo sapiens) (UniProt P04150). The assay can be described thus: GR-GFP Redistribution (AID 450;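 active = compounds whose dose series gives a full or clear partial fitted curve of increased nuclear translocation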; note: potency is the fitted concentration of half-maximal effect). As to conditions: U2OS GR-GFP nuclear translocation, laser cytometry, 2 h.
Sequence of Glucocorticoid receptor (Homo sapiens) (P04150 whole entry, looked up, the tested form may be a part): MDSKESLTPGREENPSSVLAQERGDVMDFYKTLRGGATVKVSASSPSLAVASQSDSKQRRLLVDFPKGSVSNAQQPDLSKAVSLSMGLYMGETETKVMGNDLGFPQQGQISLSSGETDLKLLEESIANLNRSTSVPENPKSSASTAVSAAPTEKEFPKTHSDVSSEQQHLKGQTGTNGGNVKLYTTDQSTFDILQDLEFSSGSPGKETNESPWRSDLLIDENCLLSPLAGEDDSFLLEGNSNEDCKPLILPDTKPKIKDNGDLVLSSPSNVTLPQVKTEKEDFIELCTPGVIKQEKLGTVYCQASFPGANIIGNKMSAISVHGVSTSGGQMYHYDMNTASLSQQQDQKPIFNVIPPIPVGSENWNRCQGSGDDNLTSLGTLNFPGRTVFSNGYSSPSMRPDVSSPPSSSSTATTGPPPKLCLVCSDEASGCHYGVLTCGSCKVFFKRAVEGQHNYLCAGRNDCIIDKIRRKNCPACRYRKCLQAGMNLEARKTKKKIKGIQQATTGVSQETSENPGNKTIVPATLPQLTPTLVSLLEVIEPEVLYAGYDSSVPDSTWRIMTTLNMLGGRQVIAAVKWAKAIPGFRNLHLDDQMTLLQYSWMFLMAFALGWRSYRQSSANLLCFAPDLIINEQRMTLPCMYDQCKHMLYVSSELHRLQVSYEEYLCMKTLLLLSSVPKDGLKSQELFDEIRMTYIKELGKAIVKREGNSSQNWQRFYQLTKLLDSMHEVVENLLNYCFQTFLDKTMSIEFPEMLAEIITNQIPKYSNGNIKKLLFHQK
Assay [6] has the same target. Kind of assay: GR-EFC Redistribution (AID 451; calls by dose curve; note: potency is the fitted concentration of half-maximal effect). As to conditions: CHO-K1 GR-EFC translocation, beta-gal luminescence, 2 h. The method, boiled down: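 CHO-K1 cells stably expressing nuclear-localized β-gal enzyme acceptor and GR fused C-terminally to the enzyme donor fragment; ligand-driven nuclear translocation restores β-gal by complementation. Compounds titrated up to 46 uM final, 2 h at 37 °C; luminescence read.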

Assay [7] has as its target 3',5'-cyclic-AMP phosphodiesterase 4B (Homo sapiens) (UniProt Q07343). Kind of assay: qHTS Assay for Inhibitors of PDE-IV (AID 607; active = well fitted activation curve with a large enough effect in the main read-out, with a control signal flat, not every such curve was filed as active; note: % of control where 0% means no effect). As to conditions: HEK293 ACTOne CNG channel cells, membrane potential fluorescence; series mostly up to 22.9 µM. An outline of the steps:
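Live HEK293 cells with a modified cyclic nucleotide-gated (CNG) channel report intracellular cAMP via membrane-potential dye fluorescence (ex 535/em 590 nm). Endogenous PDE-IV was targeted. Compounds were tested at up to 22.9 uM final; RO 20-1724 100 uM served as control.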
On the technique in general: In qHTS, concentration-response curves come from the screen itself.

For assay [8], the target named is Cytochrome P450 2C9 (Homo sapiens) (UniProt P11712). The assay can be described thus: qHTS Assay for Inhibitors and Substrates of Cytochrome P450 2C9 (AID 883; active = well fitted curve in the direction sought with a large enough effect; an effect the other way counts as inactive or inconclusive; note: % is set by controls: 0 for no effect and ±100 for the full control effect; nearly all actives have a fitted effect of over 60% in size). As to conditions: recombinant CYP2C9, luciferin-H luminescence, 60 min; series mostly up to 11.4 µM. An outline of the steps: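 A luminogenic readout tracked human CYP2C9 (10nM) converting deoxyluciferin (100uM, at KM) in 25mM KPO4 during 60 min at 37C with regenerated NADPH. Values normalized to 57uM sulphaphenazole as complete inhibition.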
Sequence of Cytochrome P450 2C9 (Homo sapiens) (P11712 whole entry, looked up): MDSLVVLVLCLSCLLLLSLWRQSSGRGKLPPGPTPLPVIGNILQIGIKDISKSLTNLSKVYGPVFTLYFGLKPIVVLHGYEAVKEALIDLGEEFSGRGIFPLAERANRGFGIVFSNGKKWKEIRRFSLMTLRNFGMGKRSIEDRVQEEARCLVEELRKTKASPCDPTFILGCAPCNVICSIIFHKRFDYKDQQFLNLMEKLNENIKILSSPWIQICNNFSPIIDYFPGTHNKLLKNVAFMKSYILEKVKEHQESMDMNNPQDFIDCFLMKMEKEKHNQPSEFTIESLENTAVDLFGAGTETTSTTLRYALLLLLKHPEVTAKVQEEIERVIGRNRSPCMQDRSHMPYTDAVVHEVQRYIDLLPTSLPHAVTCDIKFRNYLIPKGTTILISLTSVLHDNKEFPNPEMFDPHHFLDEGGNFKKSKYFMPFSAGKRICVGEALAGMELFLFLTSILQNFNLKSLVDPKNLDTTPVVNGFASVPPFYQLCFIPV

The target of assay [9] is Cytochrome P450 3A4 (Homo sapiens) (UniProt P08684). The assay can be described thus: qHTS Assay for Inhibitors and Substrates of Cytochrome P450 3A4 (AID 884; active = well fitted curve in the direction sought with a large enough effect; an effect the other way counts as inactive or inconclusive; note: nearly all actives have a fitted effect of over 50% in size; note: potency is the fitted concentration of half-maximal effect). As to conditions: recombinant CYP3A4, Luciferin-PPXE luminescence; series mostly up to 57.1 µM. An outline of the steps:
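20 nM human CYP3A4 with 25 uM Luciferin-PPXE (at KM) in 200 mM KPO4, preincubated 10 min with compound; NADPH regeneration started a 60 min RT reaction. Luciferin detected by luminescence, normalized to 57 uM ketoconazole as full inhibition.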

For assay [10], the target named is Cytochrome P450 2D6 (Homo sapiens) (UniProt P10635). The assay can be described thus: qHTS Assay for Inhibitors and Substrates of Cytochrome P450 2D6 (AID 891; active = well fitted curve in the direction sought with a large enough effect; an effect the other way counts as inactive or inconclusive;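 note: luciferin methyl ether substrate demethylated by CYP2D6 with NADPH regeneration; % is set by controls: 0 for no effect and ±100 for the full control effect; nearly all actives have a fitted effect of over 60% in size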). As to conditions: recombinant CYP2D6, luciferin-ME EGE luminescence; series mostly up to 11.4 µM. An outline of the steps:
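Human CYP2D6 (5 nM) with 30 uM Luciferin-ME EGE (at Km) in 100 mM KPO4, compound preincubated 10 min, then NADPH regeneration system for 60 min at room temperature. Luciferin read by luminescence; normalized to 1.43 uM quinidine.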

Assay [11] has as its target Cytochrome P450 2C19 (Homo sapiens) (UniProt P33261). The assay can be described thus: qHTS Assay for Inhibitors and Substrates of Cytochrome P450 2C19 (AID 899; active = well fitted curve in the direction sought with a large enough effect; an effect the other way counts as inactive or inconclusive; note: % is set by controls: 0 for no effect and ±100 for the full control effect; nearly all actives have a fitted effect of over 60% in size). As to conditions: recombinant CYP2C19, luciferin-H EGE luminescence; series mostly up to 11.4 µM. An outline of the steps:
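NADPH-dependent conversion of Luciferin-H EGE (10uM, at KM) by 5nM enzyme in 50mM KPO4, 60 min at 37C following 10 min compound preincubation. Stopped with luciferin detection buffer; luminescence read after 20 min.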

In assay [12] the target is Mitogen-activated protein kinase 10 (Mus musculus) (UniProt Q61831). Kind of assay: JNK3 AlphaScreen Assay (AID 530).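 Note: kinase came from lysate of stimulated human HepG2 cells; signal reports phosphorylation of biotinylated GST-cJun 1-79 at Ser73 with 10 µM ATP; % is set by controls: 0 for no effect and ±100 for the full control effect.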 As to conditions: JNK3 lysate, c-Jun phosphorylation; series mostly up to 11.4 µM. The method, boiled down: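 Inhibitors reduce antibody binding to phosphorylated biotin-cJun, lowering AlphaScreen luminescence. Lysates from HepG2 cells pre-activated by IL-1beta plus TNF-alpha supplied JNK3; compounds were titrated.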
(Bead proximity is the source of the signal in Alpha formats.)

The target in assay [13] is Cytochrome P450 3A4 (Homo sapiens) (UniProt P08684). Kind of assay: qHTS Assay for Activators of Cytochrome P450 3A4 (AID 885; active = well fitted curve in the direction sought with a large enough effect; an effect the other way counts as inactive or inconclusive; note: nearly all actives have a fitted effect of over 65% in size). As to conditions: recombinant CYP3A4, Luciferin-PPXE luminescence, 60 min; series mostly up to 11.4 µM. The method, boiled down: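 Quantitative HTS format: compounds preincubated with 20nM human CYP3A4 and Luciferin-PPXE substrate at KM, reaction started by NADPH regeneration, stopped after 60 min, luciferase luminescence read 20 min later.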
Sequence of Cytochrome P450 3A4 (Homo sapiens) (P08684 whole entry, looked up): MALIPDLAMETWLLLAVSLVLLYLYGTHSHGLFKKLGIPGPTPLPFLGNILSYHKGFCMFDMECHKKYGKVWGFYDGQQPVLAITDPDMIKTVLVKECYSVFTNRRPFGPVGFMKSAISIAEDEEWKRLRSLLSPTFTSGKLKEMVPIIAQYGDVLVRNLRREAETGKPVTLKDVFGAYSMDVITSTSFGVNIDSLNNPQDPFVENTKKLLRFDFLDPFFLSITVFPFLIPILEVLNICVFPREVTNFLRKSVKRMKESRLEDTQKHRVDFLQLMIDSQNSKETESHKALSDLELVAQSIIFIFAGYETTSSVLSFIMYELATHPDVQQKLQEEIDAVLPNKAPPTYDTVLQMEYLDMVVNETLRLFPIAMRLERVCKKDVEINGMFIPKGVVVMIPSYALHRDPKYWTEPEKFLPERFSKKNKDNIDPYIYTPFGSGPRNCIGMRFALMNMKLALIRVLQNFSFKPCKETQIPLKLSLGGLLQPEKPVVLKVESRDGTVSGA

Assay [14] can be described thus: qHTS Assay for Identification of Small Molecule Agonists for Hypoxia Response Element Signaling Pathway (AID 914; active = well fitted activation curve with a large enough effect in the signal ratio, with a control signal flat, not every such curve was filed as active; the % refers to the signal ratio; note: % of control where 0% means no effect). As to conditions: ME-180 (cervical carcinoma) HRE-bla reporter, beta-lactamase ratio, CoCl2, 17 h; activation: stronger effect = higher value. An outline of the steps: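 In Opti-MEM containing 0.5% dialyzed FBS and 10 mM HEPES, ME-180 HRE-bla cells received a compound titration and EC50 CoCl2. They were incubated 17 hours, then CCF4-loaded 2.5 hours at room temperature before ratio reading.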

A short description of assay [15]: Confirmation and Secondary Assay for Modulators of Hemoglobin Beta Chain Splicing at IVS2 654 locus (AID 910; active = well fitted curve in the direction sought with a large enough effect; an effect the other way counts as inactive or inconclusive;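 note: per-well total GFP intensity by laser scanning cytometry after 2-day treatment; % of control where 0% means no effect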). As to conditions: HeLa EGFP-654 splicing reporter, GFP fluorescence, 48 h; series mostly up to 38.3 µM. An outline of the steps:
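HeLa cells stably carrying EGFP interrupted by mutant beta-globin IVS2-654 intron (CMV-driven) were treated with compound for 2 days at 37C; corrected splicing was scored as total peak GFP intensity per well (488 nm excitation, 500-520 nm emission).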

Assay [16] is described as follows: Confirmation and Secondary Assay for Modulators of Hemoglobin Beta Chain Splicing at IVS2 705 locus (AID 930; active = well fitted curve in the direction sought with a large enough effect; an effect the other way counts as inactive or inconclusive;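 note: HeLa cells stably expressing the EGFP-705 splicing reporter; GFP fluorescence per well restored by corrected splicing of the IVS2-705 intron in EGFP; % of control where 0% means no effect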). As to conditions: HeLa EGFP-705 splicing reporter, GFP fluorescence, 48 h; series mostly up to 38.3 µM. The method, boiled down: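 Per-well GFP, captured at 1 x 8 µm resolution with 488 nm excitation, served as the read-out for HeLa EGFP-705 cells incubated 2 days with test compound versus DMSO.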

Sequence of 3',5'-cyclic-AMP phosphodiesterase 4B (Homo sapiens) (Q07343 whole entry, looked up): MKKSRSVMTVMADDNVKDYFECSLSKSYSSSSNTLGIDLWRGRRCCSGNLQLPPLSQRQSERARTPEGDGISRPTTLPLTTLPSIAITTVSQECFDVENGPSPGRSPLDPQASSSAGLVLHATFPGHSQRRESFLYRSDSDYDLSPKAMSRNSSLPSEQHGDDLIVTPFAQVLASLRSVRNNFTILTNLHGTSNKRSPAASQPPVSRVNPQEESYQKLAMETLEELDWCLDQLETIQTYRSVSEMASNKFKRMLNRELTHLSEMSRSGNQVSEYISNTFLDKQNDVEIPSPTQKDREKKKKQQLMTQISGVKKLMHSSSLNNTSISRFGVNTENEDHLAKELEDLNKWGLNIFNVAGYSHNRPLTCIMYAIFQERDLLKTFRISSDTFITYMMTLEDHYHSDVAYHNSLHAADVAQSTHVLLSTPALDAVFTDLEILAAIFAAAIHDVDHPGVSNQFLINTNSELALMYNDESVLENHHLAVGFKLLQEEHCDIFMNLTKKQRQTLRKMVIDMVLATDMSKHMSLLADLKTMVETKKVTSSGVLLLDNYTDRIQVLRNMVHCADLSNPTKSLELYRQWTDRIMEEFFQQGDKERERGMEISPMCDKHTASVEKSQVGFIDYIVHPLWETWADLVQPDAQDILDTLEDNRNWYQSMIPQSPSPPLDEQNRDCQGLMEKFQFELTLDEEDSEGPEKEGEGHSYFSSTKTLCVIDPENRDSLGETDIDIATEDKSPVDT
Sequence of Lysosomal acid glucosylceramidase (Homo sapiens) (P04062 whole entry, looked up): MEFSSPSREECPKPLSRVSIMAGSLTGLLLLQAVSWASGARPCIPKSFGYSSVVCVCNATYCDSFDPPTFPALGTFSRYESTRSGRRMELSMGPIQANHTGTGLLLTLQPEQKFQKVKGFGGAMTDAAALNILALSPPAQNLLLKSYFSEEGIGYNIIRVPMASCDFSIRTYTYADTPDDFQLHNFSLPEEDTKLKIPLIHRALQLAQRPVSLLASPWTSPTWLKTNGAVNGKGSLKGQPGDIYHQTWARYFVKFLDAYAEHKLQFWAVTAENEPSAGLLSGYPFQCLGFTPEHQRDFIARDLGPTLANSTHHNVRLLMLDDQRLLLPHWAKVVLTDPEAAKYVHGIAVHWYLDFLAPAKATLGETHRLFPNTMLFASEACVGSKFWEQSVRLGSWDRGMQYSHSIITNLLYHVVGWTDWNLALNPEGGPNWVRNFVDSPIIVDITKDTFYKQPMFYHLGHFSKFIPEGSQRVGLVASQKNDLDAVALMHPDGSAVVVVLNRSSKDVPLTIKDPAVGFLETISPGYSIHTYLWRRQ
Sequence of Cytochrome P450 2C19 (Homo sapiens) (P33261 whole entry, looked up): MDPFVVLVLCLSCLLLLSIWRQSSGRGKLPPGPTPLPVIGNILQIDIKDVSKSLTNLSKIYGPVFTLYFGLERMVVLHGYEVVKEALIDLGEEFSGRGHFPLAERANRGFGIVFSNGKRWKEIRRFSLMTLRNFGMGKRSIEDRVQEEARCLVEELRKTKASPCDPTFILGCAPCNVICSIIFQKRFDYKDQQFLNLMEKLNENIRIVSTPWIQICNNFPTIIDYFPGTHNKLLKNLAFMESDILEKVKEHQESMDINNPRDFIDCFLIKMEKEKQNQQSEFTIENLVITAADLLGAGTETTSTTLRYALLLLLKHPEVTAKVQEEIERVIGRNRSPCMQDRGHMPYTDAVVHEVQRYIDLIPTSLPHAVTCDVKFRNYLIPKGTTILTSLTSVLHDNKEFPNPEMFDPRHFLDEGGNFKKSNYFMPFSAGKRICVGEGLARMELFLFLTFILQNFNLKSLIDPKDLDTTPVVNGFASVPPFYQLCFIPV
Sequence of Cytochrome P450 2D6 (Homo sapiens) (P10635 whole entry, looked up): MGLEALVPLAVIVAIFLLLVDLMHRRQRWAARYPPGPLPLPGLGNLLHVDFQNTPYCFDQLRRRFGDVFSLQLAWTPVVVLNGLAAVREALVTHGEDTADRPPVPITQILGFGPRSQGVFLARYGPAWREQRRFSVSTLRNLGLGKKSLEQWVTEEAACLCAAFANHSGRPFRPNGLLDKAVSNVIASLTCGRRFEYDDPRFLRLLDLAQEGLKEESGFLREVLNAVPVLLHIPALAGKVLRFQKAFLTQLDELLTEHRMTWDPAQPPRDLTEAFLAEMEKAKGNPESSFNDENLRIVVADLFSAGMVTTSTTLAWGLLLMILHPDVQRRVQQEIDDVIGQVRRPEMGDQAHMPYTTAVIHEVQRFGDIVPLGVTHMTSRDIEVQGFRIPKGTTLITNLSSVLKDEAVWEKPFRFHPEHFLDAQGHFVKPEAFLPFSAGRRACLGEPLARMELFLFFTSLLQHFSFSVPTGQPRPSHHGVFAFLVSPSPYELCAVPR

`O=S(=O)(O)c1cc(S(=O)(=O)O)c2c(N=Nc3cccc4ccccc34)c(O)ccc2c1`: the results for the Potency in [1], in assay [5] and in assay [6] were above 11.4 µM, above 46 µM and above 9.22 µM, respectively. The activity change, negative = inhibition was 4.87% in [2], 21.1% in assay [3] and -5.78% [at 11.4 µM] in [9]. Besides, the activity, negative = inhibition in assay [4] was 5.07%. The Potency result in assay [7], in assay [8], in [10] and in assay [11] was “inactive” each time.

Take `COc1ccc(C(=O)N2CCC3(CC2)CCN(c2ccccn2)CC3)cc1`: the values for the Potency in [1] and in [6] were above 11.4 µM and above 46 µM, respectively. Besides, the results for the activity change, negative = inhibition in [2] and in [3] were -1.45% and -26.9%, respectively. In addition, the activity, negative = inhibition in assay [4] is -10.1%. For the same molecule, the Potency result in assay [12] and in assay [7] was “inactive” each time.

On to `COCCn1c(=O)c(-c2ccc(OC)cc2)nc2cnc(Oc3ccccc3)nc21`, for which the Potency is above 11.4 µM in [1], above 9.22 µM in [5] and above 46 µM in [6]. The activity change, negative = inhibition in [2] was -9.38%; in [3], 12.7%. Besides, in [4], the activity, negative = inhibition was 16.5%. Besides, the Potency result in assay [7] was “inactive”.

In the case of `N#CCCn1c(=O)c(-c2cc(F)cc(F)c2)nc2cnc(Oc3cccc(Cl)c3)nc21`, the results for the Potency in assay [1], in assay [5] and in assay [6] were above 11.4 µM, above 9.22 µM and above 46 µM, respectively. For the same molecule, the activity change, negative = inhibition is -12.5% in assay [2] and -4.95% in assay [3]. Moreover, the activity, negative = inhibition in [4] is 12.5%. For the same molecule, the Potency entry in assay [7] and in assay [13] was “inactive” throughout.

Consider `O=C1c2ccccc2C(=O)c2c(Nc3cc4c5c(ccc6c7ccc8c9c(cc(Nc%10cccc%11c%10C(=O)c%10ccccc%10C%11=O)c(c3c56)c97)-c3ccccc3C8=O)C(=O)c3ccccc3-4)cccc21`, for which the Potency in [1] is above 11.4 µM; in assay [5], above 46 µM; in [6], above 9.22 µM. Also, the figures for the activity change, negative = inhibition in assay [2] and in assay [3] were 11.6% and 22.7%, respectively. Also, in [4], the activity, negative = inhibition is 11.5%. Besides, in assay [7], the Potency entry is “inactive”.

As for `O=c1cc(N=Nc2ccc(O)cc2)[nH]c(=O)[nH]1`, the Potency in assay [1] is above 11.4 µM; in [5] it was above 46 µM; in [6] it was above 9.22 µM. Also, the results for the activity change, negative = inhibition in [2] and in assay [3] were -6.46% and -4.22%, respectively. Also, the activity, negative = inhibition in [4] was 4.24%. The Potency entry in [12] and in [7] was “inactive” throughout. Besides, the activation in [14] was -26.3%.

For the molecule `CS(=O)(=O)Nc1cccc(-c2nc(NCc3cccnc3)c3ccccc3n2)c1`, the Potency in assay [1] was above 11.4 µM; in assay [5], above 46 µM; in assay [6], above 46 µM; in assay [9] it was 2 µM (active). Moreover, the activity change, negative = inhibition in [2] is -19.8%; in assay [3], 23.6%. Besides, the activity, negative = inhibition in assay [4] was -19.5%. Also, the Potency entry in [12] and in [13] was “inactive” in each case. The outcome in [15] and in assay [16] was inactive.

Take `COc1ccc(C(=O)N2CCC[C@@]3(CCN(c4ccccc4)C3)C2)cc1`: the Potency in assay [1] is above 11.4 µM; in assay [6] it was above 46 µM. For the same molecule, the results for the activity change, negative = inhibition in assay [2] and in [3] were -5.32% and -9.66%, respectively. Moreover, in assay [4], the activity, negative = inhibition is -1.29%.

The values are drawn from PubChem BioAssay (NCATS).
